Source: PubChem
Only some compounds are listed: those with a hit (about 12% of all), similar ones and a draw of the others.
G9a inh-1 = blocks human histone lysine methyltransferase G9a | G9a H3K9 monomethylation, AlphaScreen, 2 h | Q96KQ7 | AID 504332 | Potency, µM (series often up to 102 µM), for the others: at the highest dose activity, negative = inhibition, actives largely listed as inhibitors | 8.8% of 350,000 active; further: on the % scale 0 is the no-effect control and ±100 the full control effect; nearly all actives have a fitted effect of over 75% in size
Target sequence (Q96KQ7 913-1193 limits assumed): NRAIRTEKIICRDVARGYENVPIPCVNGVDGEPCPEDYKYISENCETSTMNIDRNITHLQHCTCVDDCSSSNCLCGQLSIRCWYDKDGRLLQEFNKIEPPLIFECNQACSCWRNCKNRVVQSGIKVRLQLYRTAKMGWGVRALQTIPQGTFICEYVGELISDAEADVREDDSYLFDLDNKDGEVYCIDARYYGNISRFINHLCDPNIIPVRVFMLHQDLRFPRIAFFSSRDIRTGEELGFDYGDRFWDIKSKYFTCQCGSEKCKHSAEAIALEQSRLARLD
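Compounds were preincubated with 20 nM G9a for 15 min, after which biotinylated H3K9 peptide (500 nM) and SAM (20 uM) started a 2 h room-temperature reaction. Monomethylated product was quantified by antibody-based AlphaScreen chemiluminescence.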
BAZ2B inh = BAZ2B (human) inhibition; Q9UIF8; AlphaScreen BAZ2B-H3K14Ac peptide displacement; Potency, µM (top dose mostly 114 µM), for inactives: at the highest dose activity change, negative = inhibition, actives largely listed as inhibitors; 4.4% of 360,000 active; further: on the % scale 0 is the no-effect control and ±100 the full control effect; nearly all actives have a fitted effect of over 60% in size
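AlphaScreen displacement: compounds (up to 110uM) incubated 30 min at room temperature with a preformed 50 nM BAZ2B/50 nM biotinylated H3K14Ac peptide complex in PBS pH 7.4 with Tween-20. Donor and acceptor beads at 10 ug/mL final added, 20 min light-protected before reading.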
JMJD2A Tudor inh = inhibitors of human JMJD2A Tudor domain. O75164. AlphaScreen JMJD2A-Tudor / H3K4me3 peptide binding. Potency, µM (highest dose often 114 µM), inactives show at the top dose activity change, negative = inhibition, actives largely listed as inhibitors. 4.4% of 390,000 active. AID 504339; further: on the % scale 0 is the no-effect control and ±100 the full control effect; nearly all actives have a fitted effect of over 50% in size
HP1b chromo inh = inhibitors of HP1-beta chromodomain binding to methylated histone tails; P83916; 0.56% of 390,000 active; AID 540317; AlphaScreen HP1-beta / biotin-H3K9me3 peptide binding; Potency, µM (doses to about 114 µM), without a hit: at the top dose activity change, negative = inhibition, actives largely listed as inhibitors; further: nearly all actives have a fitted effect of over 70% in size
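Compound inhibition of the preformed complex between 50 nM HP1-beta and 50 nM biotinylated H3K9me3 peptide was read by AlphaScreen. Buffer was PBS pH 7.4 with 0.01% Tween-20. Incubations ran 30 min at room temperature, with 10 ug/mL donor/acceptor beads.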
Sfp inh = Sfp phosphopantetheinyl transferase inhibition. Potency, µM, for inactives: largest response in the series, negative = inhibition, usual class: inhibitors. Biochemical Sfp PPTase activity, qHTS. Q9F4F7. 3.5% of 310,000 active. AID 1490;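 further: the enzyme is Sfp with the accession as filed and its product quenches rhodamine fluorescence; 0% = enzyme reaction without inhibitor and -100% = no enzyme wells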
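Fluorescence-quenching assay with 15 nM Sfp, 5 uM rhodamine-CoA and 12.5 uM BHQ-2-labelled ybbR peptide in pH 7.6 Hepes/MgCl2 buffer. Enzyme was pre-incubated with compound for 15 min at room temperature. Rate was taken from the 30-min fluorescence change (525/598 nm).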
G9a inh-2 = confirmation of human histone methyltransferase G9a inhibitors; 89% of 370 active; AID 588344; shares compounds with JMJD2A Tudor inh; G9a H3K9 monomethylation, AlphaScreen, 2 h; Potency, µM, most hits filed as inhibitors; further: nearly all actives have a fitted effect of over 65% in size
Starred values were filed as active, the others as inactive; ? = inconclusive; . = no result shown; [ ] = remark or other dose. The call rests on the fitted dose curve; in most records, active means well fitted curve in the direction sought with a large enough effect; inconclusive means small, poorly fitted or top-dose-only effect, or another doubt; inactive means no such curve, though single readings can be large; an effect the other way counts as inactive or inconclusive. Potency means the concentration at half of the fitted maximal effect.

SMILES | G9a inh-1 | BAZ2B inh | JMJD2A Tudor inh | HP1b chromo inh | Sfp inh | G9a inh-2
CNC(=O)[C@H]1C[C@@H]1[C@H](NP(=O)(c1ccccc1)c1ccccc1)c1ccccc1 | . | . | . | . | 19% | .
O=C(Oc1ccccc1)N1CCC2(CC1)CN(C(c1ccccc1)c1ccccc1)C2 | 0%[12.7 µM] | . | . | . | -17% | .
Cc1cccc(OCC(=O)N2CCN(Cc3ccncc3)CC2)c1 | 2.5µM* | 18µM* | 1.3µM* | -40% | ? | 8.9*
COc1ccc(CCNCc2ccncc2)cc1OC | 2.5µM* | 50µM* | 11µM* | ? | 45µM* | 45*
COc1ccc(CN2CCN(Cc3ccccc3OC)CC2)cc1 | 2µM* | 25µM* | 4µM* | ? | ? | 3.6*
COc1ccc(OCC(=O)N2CCN(Cc3cccc(OC)c3OC)CC2)cc1 | 2µM* | 50µM* | 7.9µM* | ? | . | 29*
Nc1nc2[nH]c(=O)cnc2c(=O)[nH]1 | 36%[12.7 µM] | . | . | . | . | .
CC(C)CN1CC[C@@]2(CCCN(C(=O)c3ccncc3)C2)C1 | 8%[12.7 µM] | . | . | . | -3% | .
CCN(CC)CCOc1ccccc1C(=O)CCc1ccccc1 | ? | . | . | . | 21% | .
CN(C)c1ccc(NC(=O)Oc2ccccc2)cc1 | 1.6µM* | 45µM* | ? | -40% | 79µM* | 1.4*
